Laboratory results published in PubChem BioAssay (EPA / NIEHS).
Values joined by “and” are separate entries in the source; they are usually repeats but may differ in a detail not shown here. Equal values may be shown once. Some compounds were tested as several samples or in several runs, with calls that do not always agree. Active and inactive are the calls of the source. Rule for the calls: active = hit-call score of the fitted dose curve at least 0.9, where 1 is the maximum; inactive = score below 0.9.

Experiment: CCTE_Shafer_MEA_dev_per_burst_spike_percent: CCTE's Neural Network Formation Assay for Percent of Spikes in a Burst, Shafer Lab (AID 2284032)
Procedure: CCTE_Shafer_MEA_dev assay is conducted using Axion Biosystems 48 well microelectrode array (MEA) plates and Maestro recording system. Each well of the MEA plate contains a grid of 16 microelectrodes embedded in the culture surface. Electrically active cells, such as neurons, can be cultured over the electrodes, and electrical activity in these cells can be recorded extracellularly. The spontaneous firing of neurons is captured from each electrode on a microsecond timescale providing both temporally and spatially precise data. […] The CCTE_Shafer_MEA_dev assay uses primary cultures of rat cortical neurons. Recordings are made on days post-plating 5, 7, 9 and 12. As these cultures mature over time, neural networks develop functional activity and form cohesive networks in which electrical activity can be highly coordinated. CCTE_Shafer_MEA_dev_per_burst_spike_percent is 1 of 19 assay components of the CCTE_Shafer_MEA_dev assay. It measures the percentage of spikes (action potential firings) in a single-electrode burst (temporally-clustered group of spikes) as the total number spikes in bursts divided by the total number of spikes during a recording in a microelectrode array (MEA) using Axion Biosystems Maestro 768 channel amplifier with the AxIS adaptive spike detector. The percent of spikes in bursts is averaged across the actively bursting electrodes to report a well-mean value. To collapse across multiple recordings made on days post-plating 5, 7, 9 and 12, the trapezoidal area-under-the-curve of the component is calculated.Data from the assay component CCTE_Shafer_MEA_dev_per_burst_spike_percent was analyzed into 1 assay endpoint. This assay endpoint, CCTE_Shafer_MEA_dev_per_burst_spike_percent, was analyzed in the negative analysis fitting direction relative to DMSO as the negative control and baseline of activity. Using a type of functional reporter, gain or loss-of-signal activity can be used to understand electrical activity.
On the day prior to culture, each well was coated thoroughly with 150 uL of 0.05% polyethyleneimine (PEI, Sigma Cat P3143) in 50 mM HEPES (Sigma Cat H7523) at a pH of 8. The plate was incubated at 37C for one hour. PEI was rinsed out with 500 uL of sterile water three times. Plates were stored at 4C until the day of culture. This culture was plated at a seeding density of 1.5 x 10^5 cells/well on a 48-well MEA plate, prepared as described above. Cells were administered via a 25 uL media/laminin ([…]; Sigma Cat L2020-1MG) drop directly onto the microelectrode array, as adding the cells with the laminin results in better attachment than pre-coating with laminin. After 2 hours, an additional 475 uL of cortical media was added and the cells returned to the incubator. Exposure starts at day 0 of plating and is continued over twelve days of network development until the experiment is terminated. Cells are fed with fresh medium on DIV 5 and 9, following the recordings on those days. The entire volume of media in the well is exchanged and any vehicle or compound treatment is renewed. Complete details are found in OP-NHEERL/ISTD/SBB/TJS/2015-03-r0 (available on request, email shafer.tim@epa.gov). Measurement of the electrical activity is non-invasive, and recordings can be made from the same plate over multiple different days of the culture. In cortical neurons, this allows for the measurement of extracellular action potentials over the period during which networks form in the MEA plate.

Row | Compound | outcome | AC50
1 | O=P(OCCCl)(OCCCl)OCCCl | inactive | –
2 | CNC(=O)Oc1cccc2c1OC(C)(C)C2 | inactive | 15.5 µM (active)
3 | [Cl-].[Cl-].[Hg+2] | – | 0.882 µM (active)
4 | CN(C)[C@@H]1C(=O)C(C(N)=O)=C(O)[C@@]2(O)C(=O)C3=C(O)c4c(O)cccc4[C@@](C)(O)[C@H]3C[C@@H]12 | inactive | –
5 | Clc1ccc(C(c2ccc(Cl)cc2)C(Cl)Cl)cc1 | – | 4.86 µM (active)
6 | C1=Cc2cccc3cccc1c23 | inactive | –
7 | ClC1=C(Cl)[C@]2(Cl)[C@H]3[C@H]([C@@H]4C=C[C@H]3C4)[C@@]1(Cl)C2(Cl)Cl | – | 5.76 µM (active)
8 | CC(C)COC(=O)c1ccccc1C(=O)OCC(C)C | – | 23.1 µM (active)
9 | COP(=S)(OC)SCN1C(=O)c2ccccc2C1=O | – | 32.8 µM (active) and 51.5 µM (active)
10 | CC(C)(O)c1cnn2c(-c3ccc(F)c(-c4c(F)cccc4C#N)c3)cnc2n1 | – | 10 µM (active)
11 | CCCCOC(=O)c1ccccc1C(=O)OCc1ccccc1 | inactive | –
12 | OCCOCCO | inactive | –
13 | Nc1cc(Cl)cc(C(=O)O)c1Cl | inactive | –
14 | CCNS(=O)(=O)C(F)(F)C(F)(F)C(F)(F)C(F)(F)C(F)(F)C(F)(F)C(F)(F)C(F)(F)F | – | 15 µM (active) and 3.54 µM (active)
15 | CCC[CH2][Sn]([Cl])([CH2]CCC)[CH2]CCC | – | 0.0758 µM (active)
16 | Clc1ccc(C(c2ccc(Cl)cc2)C(Cl)(Cl)Cl)cc1 | – | 3.45 µM (active) and 6.66 µM (active)
17 | CC(C)(C)C(O)(CCc1ccc(Cl)cc1)Cn1cncn1 (stereo unspecified) | – | 15 µM (active)
18 | ClC1=C(Cl)C2(Cl)C3C(Cl)C=CC3C1(Cl)C2(Cl)Cl (stereo unspecified) | – | 4.18 µM (active)
19 | COC(=O)Nc1nc2ccccc2[nH]1 | inactive | –
20 | [O-][Cl+]O | inactive | –
